Hit rate of the full screen: of about 13,000 compounds, about 3,200 (25%) showed an effect of 50% or more. The list shows a part of the results.
Tested on: P. falciparum stage V gametocytes
Parameters: BacTiter-Glo ATP luminescence viability of purified stage V gametocytes in 384-well plates, per cent inhibition versus DMSO
Details: 48 h, 5 µM; inhibitor

Going from CCOC(=O)CNC(=O)N(CCN(Cc1ccccc1)C(=O)NCC(=O)OCC)Cc1ccccc1 [TCMDC-138999] to CC(C)CNCc1cccc(-c2cccc(CN(CCN(C)C)C(=O)NCCc3ccccc3)c2)c1 [TCMDC-140620], the “% Inhibition” value rises from 6.745% to 102.4%.

Going from CC(C)CNCc1cccc(-c2ccc(CNc3ccc(C(=O)c4ccccc4)cc3)cc2)c1 [TCMDC-140728] to CC(C)CNCc1ccc(-c2cccc(CN(CCN(C)C)C(=O)NCCc3ccccc3)c2)cc1 [TCMDC-140621], the “% Inhibition” value rises from 10.94% to 102.2%.

First: CN(C)CCN(C)Cc1cccc(-c2cccc(NC(=O)c3cccc(C#N)c3)c2)c1 [TCMDC-133360]
Second: CC(C)CNCc1cccc(-c2cccc(CN(CCN(C)C)C(=O)Nc3ccccc3)c2)c1 [TCMDC-140592]
The “% Inhibition” value of the first is lower: 6.032% for the first, 108.6% for the second.

Going from CC(C)CNC(=O)c1cncc(-c2ccc(CNCCCc3ccccc3)cc2)c1 [TCMDC-134247] to CC[C@H](C)CNC(=O)c1cncc(-c2cccc(CNCCCc3ccccc3)c2)c1 [TCMDC-134221], the “% Inhibition” value rises from -10.62% to 19.08%.

Going from CN(C)CCOc1cccc(NC(=O)Nc2ccc(-c3ccccc3)cc2)c1 [TCMDC-139537] to CN(CCCCNC(=O)c1ccc(-c2ccccc2)cc1)C1CCc2c(O)cccc2C1 (stereo not shown) [TCMDC-139005], the “% Inhibition” value falls from 22.41% to -43.63%.

Compared with CN(CC(=O)Nc1ccc(F)c(F)c1F)c1ncnc2sc(-c3ccccc3)cc12 [TCMDC-124491], Cn1cncc1-c1ccc2ncnc(Nc3ccc4c(cnn4Cc4ccccc4)c3)c2c1 [TCMDC-137781] is lower in “% Inhibition” value: 23.36% for the first, -8.163% for the second.

First: O=C(Nc1ccc2c(ccn2C2CCCN(Cc3cc(F)cc(F)c3F)CC2)c1)c1ccco1 (stereo not shown) [TCMDC-135087]
Second: O=C(Nc1ccc(OC2CCN(Cc3ccc(F)cc3)CC2)cc1)c1cccs1 [TCMDC-133741]
The “% Inhibition” value of the first is lower: 26.42% for the first, 27.9% for the second.

First: Nc1nc(N)c2cc(N(Cc3ccccc3)Cc3ccccc3)ccc2n1 [TCMDC-137850]
Second: Cc1ccc(-c2nc3ccccc3o2)cc1NCc1cc(Cc2ccccc2)ccc1O [TCMDC-125705]
The “% Inhibition” value of the first is higher: -9.254% for the first, -21.71% for the second.

Compared with Cc1cccc2[nH]c(-c3cccc(-c4cccc(NC(=O)CNc5ccc(C(N)=O)cc5)c4)c3)nc12 [TCMDC-132165], Cc1ccccc1CNc1noc(-c2c(-c3ccccc3)noc2C)n1 [TCMDC-134201] is lower in “% Inhibition” value: -3.752% for the first, -15.74% for the second.

Going from Cc1ccccc1C1CCN(c2ccc(C(=O)NC3CC3)cn2)CC1 [TCMDC-134592] to CN(C)Cc1ccc(CNC2CCN(Cc3ccccc3Cl)CC2)cc1 [TCMDC-141671], the “% Inhibition” value falls from 24.07% to -2.208%.

First: COc1ccc2nccc(N3CCC(NCCNCc4cc5c(cn4)OCCO5)C3)c2n1 (stereo not shown) [TCMDC-134650]
Second: COc1ccc2nccc(N3CCC(SCCNCc4cc5c(cn4)OCCO5)C3)c2n1 (stereo not shown) [TCMDC-134286]
The “% Inhibition” value of the first is higher: 71.62% for the first, 24.01% for the second.

Going from COc1ccc2nccc(N3CCC(CCNCc4cc5c(cn4)OCCO5)CC3)c2n1 [TCMDC-133538] to COc1ccc2nccc(N3CCC(CCNCc4cc5c(cn4)OCCO5)CC3)c2c1.Cl [TCMDC-133537], the “% Inhibition” value falls from 80.45% to 9.41%.

Compared with COc1ccc2nccc(N3CCC(CCNCc4ccc5c(n4)NC(=O)CS5)CC3)c2n1 [TCMDC-141944], COc1ccc2nccc(NCC3(O)CCC(NCc4cc5c(cn4)OCCO5)CC3)c2n1 (stereo not shown) [TCMDC-134312] is lower in “% Inhibition” value: 32.25% for the first, -33.45% for the second.

Going from COC(=O)c1cc2cccc(NC[C@@H](C)NC[C@H](O)c3cccc(Cl)c3)c2[nH]1 [TCMDC-137770] to O=C(CN1CCCCC1)Nc1ccc(Nc2nccc(NCC(O)c3ccccc3)n2)cc1 (stereo not shown) [TCMDC-136469], the “% Inhibition” value falls from 45% to -6.593%.

First: CCCCCCN1CCC(NCc2cccc(-n3ccnc3)c2)CC1 [TCMDC-141664]
Second: c1cc(CNC2CCN(CC3CCCCC3)CC2)cc(-n2ccnc2)c1 [TCMDC-141657]
The “% Inhibition” value of the first is lower: 11.65% for the first, 70.67% for the second.

First: Clc1ccccc1CN1CCC(NCc2cccc(-n3ccnc3)c2)CC1 [TCMDC-141672]
Second: COc1ccc(CN2CCC(NCc3cccc(-n4ccnc4)c3)CC2)cc1 [TCMDC-141651]
The “% Inhibition” value of the first is higher: 86.45% for the first, 14.29% for the second.

First: c1cc(CNCC2CCN(CC3CCCCC3)CC2)cc(-n2ccnc2)c1 [TCMDC-141675]
Second: CCN1CCC(N(Cc2ccc(-c3ccc(C(F)(F)F)s3)cc2)C(=O)Cn2c(CCc3cccc(F)c3F)nc(=O)c3ccccc32)CC1 [TCMDC-141282]
The “% Inhibition” value of the first is lower: 21.38% for the first, 107.7% for the second.

Going from Cc1ccc(-c2cnc3[nH]cc(-c4ccc(C(=O)O)c(C)c4)c3c2)cc1C.O=C(O)C(F)(F)F [TCMDC-136381] to CCN1CCCC1CN(Cc1ccc(-c2ccc(C(F)(F)F)cc2)cc1)C(=O)Cn1c(CCc2cccc(F)c2F)nc(=O)c2ccccc21 (stereo not shown) [TCMDC-141061], the “% Inhibition” value rises from 18.23% to 68.75%.

First: CCCCc1cc(NCC)nc(Nc2ccc(F)cc2)n1 [TCMDC-134009]
Second: CCCOC(=O)c1ccc(OCCCON2C(N)=NC(N)=NC2(C)C)cc1 [TCMDC-131715]
The “% Inhibition” value of the first is higher: 8.286% for the first, 8.227% for the second.

First: CCN(CC)CCNC(=O)c1ccc(N=Cc2c(O)[nH]c3ccc(S(=O)(=O)Cc4c(Cl)cccc4Cl)cc23)cc1 [TCMDC-135945]
Second: NS(=O)(=O)c1cccc(N=Cc2c(O)[nH]c3ccc(S(=O)(=O)Cc4c(Cl)cccc4Cl)cc23)c1 [TCMDC-135947]
The “% Inhibition” value of the first is lower: 35.17% for the first, 101.9% for the second.

First: Cc1cc(O)c(CN2CCN(Cc3cccs3)CC2)cc1C(C)C [TCMDC-124883]
Second: CCN1CCC(N(Cc2ccc(-c3ccc(C(F)(F)F)cc3)cc2)C(=O)CCCCn2c(CCc3cccc(F)c3F)nc(=O)c3ccccc32)CC1 [TCMDC-141321]
The “% Inhibition” value of the first is lower: -57.78% for the first, 85.03% for the second.

O=C(Cn1c(CCc2cccc(F)c2F)nc(=O)c2ccccc21)N(Cc1ccc(-c2ccc(C(F)(F)F)cc2)cc1)C1CCN(C2=NCCS2)CC1 [TCMDC-136537] was tested, and the “% Inhibition” value was 107.4%.

Source: PMC4552634, “A New Set of Chemical Starting Points with Plasmodium falciparum Transmission-Blocking Potential for Antimalarial Drug Discovery” (PLoS ONE, 2015)
